# Source: the supplement of paper PMC3334620
# Over roughly 33,000 sequences, “E-score (-0.5 to 0.5)” has its median near -0.012; the highest 2% begin near 0.29. The sample as a whole holds a higher share of the highest values than the screen did.
# Molecular target: T1, Ybr033w (UniProt P38073)
# T1 sequence: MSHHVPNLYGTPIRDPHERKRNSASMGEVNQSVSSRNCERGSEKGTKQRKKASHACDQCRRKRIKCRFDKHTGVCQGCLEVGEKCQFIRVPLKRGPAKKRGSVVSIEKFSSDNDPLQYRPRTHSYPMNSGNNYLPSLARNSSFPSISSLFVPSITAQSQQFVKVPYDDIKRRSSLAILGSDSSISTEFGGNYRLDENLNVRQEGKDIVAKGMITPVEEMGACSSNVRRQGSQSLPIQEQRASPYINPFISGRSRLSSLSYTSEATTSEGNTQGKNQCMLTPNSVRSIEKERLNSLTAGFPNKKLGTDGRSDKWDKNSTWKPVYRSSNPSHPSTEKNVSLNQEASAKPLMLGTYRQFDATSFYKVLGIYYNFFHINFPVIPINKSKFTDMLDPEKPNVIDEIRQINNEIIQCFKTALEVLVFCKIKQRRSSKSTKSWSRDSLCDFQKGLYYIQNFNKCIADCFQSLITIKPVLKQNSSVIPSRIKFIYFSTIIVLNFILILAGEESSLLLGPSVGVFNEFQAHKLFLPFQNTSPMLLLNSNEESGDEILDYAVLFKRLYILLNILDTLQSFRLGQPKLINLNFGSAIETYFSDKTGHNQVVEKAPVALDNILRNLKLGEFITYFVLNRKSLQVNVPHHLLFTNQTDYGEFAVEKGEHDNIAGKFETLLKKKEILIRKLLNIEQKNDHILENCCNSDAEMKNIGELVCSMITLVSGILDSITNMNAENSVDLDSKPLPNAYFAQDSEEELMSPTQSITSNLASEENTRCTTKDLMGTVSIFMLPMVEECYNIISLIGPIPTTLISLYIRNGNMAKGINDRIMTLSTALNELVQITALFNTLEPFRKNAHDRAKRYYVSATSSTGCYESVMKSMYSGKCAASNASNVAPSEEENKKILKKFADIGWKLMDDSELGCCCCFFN
# Assay: PBM E-score (8-mer binding enrichment) (E-score (-0.5 to 0.5)); higher = stronger / more preferred TF binding
# Conditions: protein concentration: 200 nM; construct: GST-full length
# Outline: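 The E-score, a modified Wilcoxon-Mann-Whitney statistic, was computed by the Universal PBM Analysis Suite for every ungapped eight-base word pooled with its reverse complement. Scans behind it were normalised with masliner after bound GST-tagged yeast transcription factors were detected with fluorescent anti-GST. The proteins, at about 100-200 nM, had been applied to universal all-10-mer Agilent arrays made double-stranded by primer extension.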
row,Sequence,PBM E-score
1,AGCTAAGG,-0.119
2,ACTAACCC,0.0277
3,ATAATTAA,0.414
4,AAATCGGC,-0.158
5,ATTATCCG,0.469
6,CTGTTCTA,-0.094
7,CGATTAAC,0.103
8,ATCGAGCG,-0.089
9,ATTCATCC,0.349
10,ATTTTTTG,0.274
11,CATGGTGA,0.137
12,CAGATATA,0.175
13,TATCCGCA,0.306
14,ATCTCATG,0.0775
15,TGGATACA,0.0503
16,AAAGGAAA,0.303
17,ATTTTCTC,0.201
18,ACTATTCG,0.177
19,CGGACAAA,0.297
20,AATATGAT,0.317
21,AAAATTTC,0.132
22,GGAGAGAC,-0.0678

row,Sequence,PBM E-score
1,GAGAGCTC,-0.197
2,CCTTTCTC,-0.11
3,TCGGAAGA,0.193
4,ATTTTGTG,0.291
5,ACTAAATA,0.322
6,GATTATCA,0.19
7,CAAAATAG,0.0554
8,CTTAATAA,0.182
9,AAGATAAA,0.257
10,CGTCCTCC,-0.314
11,ACGGTGGC,-0.095
12,ACTATTTA,0.235
13,TAAATACA,0.229
14,TCAAATAA,0.202
15,AATTTTAA,0.285
16,CTCATTTA,0.0742
17,TCCCTAAA,0.0945
18,ACCAGAGA,0.0781
19,ACGCGACC,-0.208
20,ATACTGAG,0.267
21,GTTCGAAC,0.209
22,ATAAATTA,0.375

row,Sequence,PBM E-score
1,CGAAAATC,0.222
2,CGAGTGCC,-0.198
3,AATACTTC,0.21
4,ACAAGAAA,0.206
5,ACTAACGG,-0.0153
6,AGTGGTAG,0.0179
7,AGTAGTTA,0.0431
8,AACTAATC,0.192
9,TAAGATAA,-0.0896
10,AAATATTC,0.37
11,ACAGAAGA,0.0639
12,GAAATAAC,0.159
13,AAGTTGAA,0.0758
14,AAATTTGG,0.0261
15,ATTTTCCC,0.386
16,AAGTATAG,0.12
17,ATTTACAA,0.31
18,TATTGTGA,0.105
19,TTACCAAA,0.235
20,ATTAATAG,0.373
21,ATTGGTCG,-0.0127
22,ATTGAAAT,0.296

row,Sequence,PBM E-score
1,CATATAAA,0.174
2,ACCATCAA,0.137
3,ATAATTTG,0.35
4,GGCAGCCA,-0.0547
5,ATTAACCA,0.0788
6,AAAGATCG,-0.0193
7,ATAGTTCA,0.202
8,CACCTATA,0.0106
9,GTAATTAC,0.218
10,AGGCATAA,-0.0986
11,CTACAATA,0.164
12,AATTTTGC,0.142
13,CTTGCTGA,0.0188
14,CAAAATTA,0.182
15,AAAAAATT,0.237
16,GACTCTAC,-0.261
17,AACAATCC,0.338
18,GCGGGGAC,-0.22
19,AGTGGTTC,0.00899
20,CAAGTTAA,0.068
21,AAGTTAAT,0.315
